Here are results for 6 compounds from the supplement of paper PMC7411054.

Each structure is given as a SMILES string.

Common to all, as to conditions: treatment time: 24 h
One assay deals with A549-CANX-COX4. Kind of assay: phenotypically active (imaging signature differs from DMSO and reproducible) at any of 0.3-9 uM (binary (1 = active, 0 = inactive)); higher = active. The procedure, abridged:
(§1)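 Phenotypic activity depended on meeting both a deviation and a reproducibility criterion. The fifteen gene-edited A549, HepG2 and WPMY1 reporter lines were treated at 0.3, 1, 3 or 9 µM for 24 h, four wells each, then imaged live with features normalised to solvent control wells. Deviation required ≥3 of 4 wells past the 95th percentile of control Euclidean distances, and reproducibility a median replicate Pearson correlation above the 95th percentile of non-replicates.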

A further assay concerns A549-TP53BP1-CLTA. The assay is described as above. The procedure, abridged: as §1
For a further assay, the system named is HepG2-ACTB-RAB5A. The description is as above. The procedure, abridged: as §1
The next assay deals with HepG2-CANX-COX4. The description is as above. An outline of the steps:
as §1

The subject of another assay is HepG2-GM130-SQSTM1. The assay is described as above. The procedure, abridged: as §1
For a further assay, the system named is HepG2-TP53BP1-CLTA. The assay is described as above. An outline of the steps: as §1
The next assay concerns HepG2-TUBA1B-RELA. The description is as above. An outline of the steps:
as §1

Assay [1] relates to WPMY1-ACTB-RAB5A. The assay is described as above. An outline of the steps: as §1
Assay [2] deals with WPMY1-CANX-COX4. The assay is described as above. The procedure, abridged:
as §1

In assay [3] the test system is WPMY1-GM130-SQSTM1. The description is as above. An outline of the steps:
as §1

Assay [4] deals with WPMY1-TP53BP1-CLTA. Described as above. An outline of the steps: as §1
Assay [5] deals with WPMY1-TUBA1B-RELA. The assay is described as above. An outline of the steps: as §1
The test system of assay [6] is WPMY1-ACTB-RAB5A. Kind of assay: lowest phenotypically active concentration; higher = less potent. An outline of the steps: as §1
For assay [7], the system named is WPMY1-CANX-COX4. Described as above. An outline of the steps:
as §1

In assay [8] the test system is WPMY1-GM130-SQSTM1. Described as above. The procedure, abridged: as §1
Assay [9] concerns WPMY1-TP53BP1-CLTA. The assay is described as above. An outline of the steps:
as §1

For assay [10], the system named is WPMY1-TUBA1B-RELA. The assay is described as above. An outline of the steps: as §1

As for `CC(C)NCC(O)COc1cccc2ccccc12` (configuration not stated) [propranolol], the phenotypically active in the assay on A549-CANX-COX4, with A549-TP53BP1-CLTA, with HepG2-ACTB-RAB5A, in the assay with HepG2-CANX-COX4, in the assay with HepG2-GM130-SQSTM1 and in the assay on HepG2-TP53BP1-CLTA was 0 (inactive) each time. Moreover, the phenotypically active with HepG2-TUBA1B-RELA, in the assay with WPMY1-ACTB-RAB5A [1], with WPMY1-CANX-COX4 [2], in the assay with WPMY1-GM130-SQSTM1 [3], in the assay with WPMY1-TP53BP1-CLTA [4] and in the assay on WPMY1-TUBA1B-RELA [5] was 0 (inactive) each time.

For `Nc1ccn([C@@H]2O[C@H](CO)[C@@H](O)C2(F)F)c(=O)n1` [gemcitabine], the “lowest phenotypically active concentration” value with WPMY1-ACTB-RAB5A [6], in the assay with WPMY1-CANX-COX4 [7], with WPMY1-GM130-SQSTM1 [8], in the assay with WPMY1-TP53BP1-CLTA [9] and in the assay with WPMY1-TUBA1B-RELA [10] was ≤ 0.3 µM in each case. The phenotypically active in the assay with A549-CANX-COX4, in the assay on A549-TP53BP1-CLTA, with HepG2-ACTB-RAB5A, in the assay with HepG2-CANX-COX4, in the assay on HepG2-GM130-SQSTM1 and with HepG2-TP53BP1-CLTA was 1 (active) each time. Also, the phenotypically active with HepG2-TUBA1B-RELA, in the assay with WPMY1-ACTB-RAB5A [1], in the assay with WPMY1-CANX-COX4 [2], in the assay with WPMY1-GM130-SQSTM1 [3], in the assay on WPMY1-TP53BP1-CLTA [4] and with WPMY1-TUBA1B-RELA [5] was 1 (active) throughout.

For the compound `CCCCC1C(=O)N(c2ccccc2)N(c2ccc(O)cc2)C1=O` (configuration not stated) [oxyphenbutazone], the “lowest phenotypically active concentration” value in the assay with WPMY1-TUBA1B-RELA [10] was found to be 9 µM. In addition, the phenotypically active in the assay on A549-CANX-COX4, in the assay on A549-TP53BP1-CLTA, in the assay on HepG2-ACTB-RAB5A, in the assay with HepG2-CANX-COX4, in the assay with HepG2-GM130-SQSTM1 and in the assay on HepG2-TP53BP1-CLTA was 0 (inactive) in each case. Moreover, the phenotypically active in the assay with HepG2-TUBA1B-RELA was 0 (inactive); in the assay with WPMY1-ACTB-RAB5A [1], 0 (inactive); in the assay with WPMY1-CANX-COX4 [2] it was 0 (inactive); with WPMY1-GM130-SQSTM1 [3], 0 (inactive); with WPMY1-TP53BP1-CLTA [4], 0 (inactive); in the assay on WPMY1-TUBA1B-RELA [5], 1 (active).

For `Nc1cc(C(F)(F)F)c(-c2cc(N3CCOCC3)nc(N3CCOCC3)n2)cn1` [buparlisib], the “lowest phenotypically active concentration” value in the assay with WPMY1-ACTB-RAB5A [6] worked out at 3 µM; with WPMY1-CANX-COX4 [7], 1 µM; with WPMY1-GM130-SQSTM1 [8], 1 µM; in the assay on WPMY1-TP53BP1-CLTA [9], 3 µM; in the assay on WPMY1-TUBA1B-RELA [10], 3 µM. For the same compound, the phenotypically active with A549-CANX-COX4, in the assay on A549-TP53BP1-CLTA, with HepG2-ACTB-RAB5A, in the assay on HepG2-CANX-COX4, in the assay with HepG2-GM130-SQSTM1 and in the assay with HepG2-TP53BP1-CLTA was 1 (active) throughout. The phenotypically active in the assay on HepG2-TUBA1B-RELA, in the assay on WPMY1-ACTB-RAB5A [1], in the assay with WPMY1-CANX-COX4 [2], with WPMY1-GM130-SQSTM1 [3], with WPMY1-TP53BP1-CLTA [4] and in the assay on WPMY1-TUBA1B-RELA [5] was 1 (active) in each case.

With `O=c1cc(-c2cccc3c2Sc2ccccc2S3)oc(N2CCOCC2)c1`, the “lowest phenotypically active concentration” value in the assay on WPMY1-ACTB-RAB5A [6] amounted to 3 µM; in the assay on WPMY1-CANX-COX4 [7], 9 µM; in the assay on WPMY1-GM130-SQSTM1 [8], 9 µM; in the assay on WPMY1-TP53BP1-CLTA [9] it was 3 µM. For the same compound, the phenotypically active in the assay on A549-CANX-COX4 is 0 (inactive); in the assay with A549-TP53BP1-CLTA, 0 (inactive); with HepG2-ACTB-RAB5A, 1 (active); with HepG2-CANX-COX4, 1 (active); in the assay with HepG2-GM130-SQSTM1, 1 (active); with HepG2-TP53BP1-CLTA, 1 (active). Besides, the phenotypically active in the assay on HepG2-TUBA1B-RELA was 1 (active); with WPMY1-ACTB-RAB5A [1], 1 (active); with WPMY1-CANX-COX4 [2], 1 (active); in the assay with WPMY1-GM130-SQSTM1 [3], 1 (active); with WPMY1-TP53BP1-CLTA [4], 1 (active); in the assay on WPMY1-TUBA1B-RELA [5], 0 (inactive).

`N#Cc1c(O)c2c(-c3ccc(-c4ccccc4O)cc3)csc2[nH]c1=O`: the phenotypically active with A549-CANX-COX4, in the assay with A549-TP53BP1-CLTA, in the assay with HepG2-ACTB-RAB5A, in the assay with HepG2-CANX-COX4, in the assay with HepG2-GM130-SQSTM1 and with HepG2-TP53BP1-CLTA was 0 (inactive) throughout. Also, the phenotypically active with HepG2-TUBA1B-RELA, in the assay with WPMY1-ACTB-RAB5A [1], in the assay with WPMY1-CANX-COX4 [2], in the assay on WPMY1-GM130-SQSTM1 [3], in the assay with WPMY1-TP53BP1-CLTA [4] and with WPMY1-TUBA1B-RELA [5] was 0 (inactive) throughout.
